Measured values from PubChem BioAssay AID1159580 (chemical genetic matrix, 2015).
In all, about 5,500 compounds went through this assay and about 2,000 (36%) were called active. Another 18% or so got no clear call; they are omitted. Rule as the data show it: active = normalized growth mostly below about 0.91 (no sharp cut-off); inconclusive = no clear call, values can overlap the other calls; inactive = mostly above about 0.92. The list shows a part of the results.

Assay: chemical genetic growth profiling, strain panel (AID 1159580);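 also: tested at 20 µM; growth read once vehicle control cultures reached saturation at 30 °C; 1 = growth at the plate median or of vehicle wells; lower values mean less growth of the strain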
Conditions: S. cerevisiae deletion strains, growth OD

Measured: normalized growth

COc1cc2c(cc1OC)-c1c(oc3c4c(ccc3c1=O)OC(C(C)C)C4)CO2 (stereo unspecified)
inactive: locus YAL013W, strain DEP1, stronger effect = lower value 1.01 | locus YBR021W, strain FUR4, stronger effect = lower value 1.06 | locus YBR229C, strain ROT2, stronger effect = lower value 1.01 | locus YCL029C, strain bik1, stronger effect = lower value 0.99 | locus YDL035C, strain GPR1, stronger effect = lower value 1.05 | locus YDL074C, strain BRE1, stronger effect = lower value 1.06 | locus YDL101C, strain DUN1, stronger effect = lower value 0.981 | locus YDL134C, strain PPH21, stronger effect = lower value 0.983 | locus YDL185W, strain tfp1, stronger effect = lower value 0.942 | locus YDL192W, strain arf1, stronger effect = lower value 1.01 | locus YDR101C, strain arx1, stronger effect = lower value 1.04 | locus YDR162C, strain NBP2, stronger effect = lower value 0.978 | locus YDR318W, strain mcm21, stronger effect = lower value 0.973 | locus YDR388W, stronger effect = lower value 0.982 | locus YDR502C, strain sam2, stronger effect = lower value 0.978 | locus YER110C, stronger effect = lower value 0.989 | locus YER155C, strain BEM2, stronger effect = lower value 0.997 | locus YER167W, strain BCK2, stronger effect = lower value 1.01 | locus YGL078C, strain dbp3, stronger effect = lower value 0.938 | locus YGL086W, strain mad1, stronger effect = lower value 0.983 | locus YGL248W, strain PDE1, stronger effect = lower value 0.988 | locus YGR078C, strain PAC10, stronger effect = lower value 0.982 | locus YGR135W, strain pre9, stronger effect = lower value 0.923 | locus YGR252W, strain gcn5, stronger effect = lower value 1.03 | locus YHR079C, strain IRE1 (second series), stronger effect = lower value 0.969 | locus YHR094C, strain hxt1, stronger effect = lower value 0.979 | locus YHR129C, strain ARP1, stronger effect = lower value 1 | locus YHR200W, strain rpn10, stronger effect = lower value 0.985 | locus YIL066C, strain RNR3, stronger effect = lower value 1.03 | locus YIL073C, strain SPO22, stronger effect = lower value 0.942 | locus YIL125W, strain kgd1, stronger effect = lower value 0.984 | locus YIR030C, strain dcg1, stronger effect = lower value 0.968 | locus YJL095W, strain BCK1, stronger effect = lower value 0.965 | locus YJL134W, strain LCB3, stronger effect = lower value 1 | locus YJL168C, strain set2, stronger effect = lower value 0.979 | locus YJL187C, strain SWE1 (second series), stronger effect = lower value 0.974 | locus YJR075W, strain HOC1, stronger effect = lower value 0.971 | locus YKL009W, strain mrt4, stronger effect = lower value 1.02 | locus YKL068W, stronger effect = lower value 0.98 | locus YKL085W, strain MDH1 (second series), stronger effect = lower value 0.973 | locus YKL085W, strain MDH1, stronger effect = lower value 0.973 | locus YKL190W, strain CNB1, stronger effect = lower value 0.992 | locus YKR001C, strain vps1, stronger effect = lower value 1.01 | locus YLR039C, strain RIC1, stronger effect = lower value 0.998 | locus YLR058C, strain SHM2, stronger effect = lower value 1 | locus YLR102C, strain apc9, stronger effect = lower value 0.988 | locus YLR268W, strain sec22, stronger effect = lower value 1.04 | locus YLR330W, strain CHS5, stronger effect = lower value 0.998 | locus YLR342W, strain FKS1 (second series), stronger effect = lower value 1.1 | locus YLR371W, strain rom2, stronger effect = lower value 0.982 | locus YLR418C, strain cdc73, stronger effect = lower value 0.981 | locus YML016C, strain PPZ1, stronger effect = lower value 0.989 | locus YML032C, strain rad52, stronger effect = lower value 1.01 | locus YML124C, strain tub3, stronger effect = lower value 0.971 | locus YMR078C, strain ctf18, stronger effect = lower value 0.962 | locus YMR223W, strain ubp8, stronger effect = lower value 0.979 | locus YMR263W, strain SAP30, stronger effect = lower value 0.984 | locus YMR307W, strain GAS1, stronger effect = lower value 1.15 | locus YNL067W, strain RPL9B, stronger effect = lower value 0.964 | locus YNL153C, strain GIM3, stronger effect = lower value 0.963 | locus YNL233W, strain BNI4, stronger effect = lower value 0.984 | locus YNL250W, strain rad50, stronger effect = lower value 0.93 | locus YNL271C, strain bni1, stronger effect = lower value 0.958 | locus YNL298W, strain CLA4, stronger effect = lower value 0.979 | locus YNL307C, strain MCK1, stronger effect = lower value 0.985 | locus YNR052C, strain pop2, stronger effect = lower value 0.962 | locus YOL006C, strain TOP1, stronger effect = lower value 1.17 | locus YOL012C, strain htz1 0.827 | locus YOL147C, strain pex11, stronger effect = lower value 0.973 | locus YOR061W, strain CKA2, stronger effect = lower value 1.02 | locus YOR069W, strain VPS5, stronger effect = lower value 0.996 | locus YOR136W, strain idh2, stronger effect = lower value 0.965 | locus YOR144C, strain elg1, stronger effect = lower value 1 | locus YOR184W, strain ser1, stronger effect = lower value 1.08 | locus YOR316C, strain cot1, stronger effect = lower value 0.97 | locus YPL241C, strain CIN2, stronger effect = lower value 0.986 | locus YPR119W, strain clb2, stronger effect = lower value 0.966 | locus YPR141C, strain kar3, stronger effect = lower value 0.954 | locus YPR163C, strain tif3, stronger effect = lower value 0.988 | locus YPR167C, strain met16, stronger effect = lower value 0.973 | strain wtn01, stronger effect = lower value 1.03
